The list is not random: actives were taken first. Their share in the collection is about 0.67%.
CaV13 ICDI inh: Disruptors of the CACNA1D IQ motif to Ca2+-dependent inactivation inhibitor domain association, primary screening, Förster resonance energy transfer in intact living …. 340,000 tested, 0.098% active. HEK cells, CFP/YFP FRET ICDI-IQ, plate reader, 10 min; percent FRET-ratio fall versus neutral wells. inhibition, % at 12.3 µM;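 active = mean replicate inhibition of at least 30% and at least 1% of replicates passing that level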;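 note: 0% = median of the neutral control wells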
NPR2 activator: GC-B (human) receptor activation; activation, % at 10 µM; P20594; HEK293-GC-B cells, CNP EC30, cGMP TR-FRET; 0% at EC30 CNP, 100% saturating CNP; 370,000 tested, 0.11% active;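 active = activation at 10 µM reaching about 35% in either raw or pattern-adjusted values, limit read from the data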
GC-A act: GC-A (human) enzyme activation. P16066. HEK293 GC-A cells, cGMP TR-FRET, EC30 ANP; 0% at EC30 ANP, 100% saturating ANP. activation, % at 10 µM. 370,000 tested, 0.14% active; in the data active = activation above about 40%
Rin1 Abl inh: inhibitors of human Rin1-Abl protein interaction; TR-FRET Rin1/Abl binding, biochemical; inhibition, % at 7.35 µM; 360,000 tested, 0.4% active; AID 588664; P00519+Q13671; in the data active = inhibition above about 5%, passing the limit was not always enough
Rin1 Abl conf: confirmation of inhibitors of human Rin1-Abl interaction; AID 602124; shares compounds with Rin1 Abl inh; 1,300 tested, 49% active; inhibition, % at 7.35 µM; TR-FRET Rin1-Abl binding, purified proteins
GFP quencher: counter-screen for Rin1-Abl inhibitors: GFP fluorescence quenchers; shares compounds with Rin1 Abl inh; AID 602125; inhibition, % at 6.75 µM; 1,300 tested, 8.5% active; inhibitors/quenchers counterscreen;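 note: ABL1-eGFP fusion protein alone without its partner RIN1-SBP; 0% = protein with vehicle and 100% = wells lacking protein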
The depositor's hits bear a star; x = no result shown. Cut-off read from the data, not from the text of the source, unless noted: active = inhibition above about 6.5%; inactive = the rest.

SMILES	CaV13 ICDI inh	NPR2 activator	GC-A act	Rin1 Abl inh	Rin1 Abl conf	GFP quencher
COc1ccc(C(=O)c2ccc(OC)c(OC)c2)cc1OC	-3.8	4.5	1.2	-1.1	x	x
CCC(NC(=O)c1cccc2c1C(=O)N(Cc1cccnc1)C2)c1ccccc1 (stereo not drawn)	x	10.9	5.1	x	x	x
O=S(=O)(c1cccc(-n2cnnn2)c1)N1CCOCC1	x	3.9	2.7	8.9*	-0.5	-3.1
O=c1[nH]c2ccccc2n1CCCSCCCn1c(=O)[nH]c2ccccc21	-4.2	-9.4	-5.2	8.7*	14.4*	0.7
O=C(CSc1nnc(Cn2c(=O)sc3ccccc32)n1-c1ccccc1)N1CCCC1	-4.6	0.2	2.6	-0.1	x	x
CN(CC(=O)Nc1ccc(C#N)cc1)Cc1ccc(Cl)c(Cl)c1	-3.9	-5.2	-1.9	6.1*	-0.1	-0.8
C(=C\c1ccccc1)/CSc1nnc(Cc2cccs2)n1-c1ccccc1	x	-9.8	-19.3	x	x	x
CCOC(=O)[C@@]12CN(C(=O)OC(C)(C)C)CC=C1N(Cc1ccc(OC)cc1)C(=O)[C@H]2CC(=O)N1CCC(c2ccccc2)CC1	x	3.7	-1.3	x	x	x
COc1ccc(-n2c(Cn3c(=O)sc4ccccc43)nnc2SCC(=O)N2CCOCC2)cc1	-2.3	1.2	-0.6	6.5*	5.9	-0.3
COC(=O)C1=CN(Cc2ccc(OC)c(OC)c2)C=C(C(=O)OC)C1c1cccc(OC)c1OC	3.1	-0.9	-2.5	-1.9	x	x
O=C(OC12CCCN(C1)/C(=C/c1cccnc1)C2)c1ccco1 (stereo not drawn)	x	0.9	3.3	x	x	x
CCOc1ccc2c(c1)OC(c1ccc(OC)cc1)(C(F)(F)F)NC2=O (stereo not drawn)	-4.6	2.3	-3.0	7.1*	-0.6	0.1
CN(CC(=O)Nc1cccc(C#N)c1)Cc1ccc(Cl)cc1	-4.5	5.0	-2.9	1.2	x	x
CC(=O)c1ccc(NC(=O)c2ccc3c(=O)n4c(nc3c2)CCCCC4)cc1	-6.8	3.7	3.7	-1.9	x	x
NC(=O)c1c(N)[nH]c(C(=O)c2ccccc2)c1-c1cccc2ccccc12	x	-0.8	-1.4	x	x	x
CC(C)(C)c1ccc(-c2noc(CCC(=O)NC3CC3)n2)cc1	x	-7.3	-5.1	x	x	x
CCCc1c(C(=O)Nc2cc(C)on2)cnn1-c1ccccc1	-4.9	-2.7	-4.6	8.7*	-1.1	-1.4
C=C1C(=O)[C@]23C[C@H]1CCC2[C@@]1(C)C(C[C@@H]3O)[C@](C)(C(=O)OC)CC[C@@H]1O (stereo partly drawn)	-4.7	10.9	16.3	4.3	x	x
O=C(O)CC1(CC(=O)Nc2cccc(C(=O)O)c2)CCCC1	-3.9	-1.4	2.6	8.0*	-1.8	-0.3
O=C1C=CC(=O)N1Cc1ccncc1	-4.2	-0.4	0.7	0.7	x	x
CN(C)CCNc1ncnc2c1sc1nc(N3CCCC3)c3c(c12)CC(C)(C)OC3	-4.9	8.7	16.1	7.2*	10.2*	-1.5
Cc1nn2c(-c3ccco3)nnc2c2ccccc12	-4.8	0.5	4.1	10.2*	14.3*	-2.6
O=C(CSc1nnc(Cn2c(=O)sc3ccccc32)n1-c1ccccc1)Nc1nccs1	-2.6	-6.7	-4.7	9.6*	2.9	2.3
O=C(Nc1cccc(Cl)c1)Nc1cccc(C(=O)O)c1	-4.3	2.3	4.0	5.9*	-2.4	-0.4
OC1CCCN(Cc2nc(Cc3ccccc3Cl)no2)C1 (stereo not drawn)	-2.3	1.7	-2.3	8.8*	-2.3	-3.4
SMILES	CaV13 ICDI inh	NPR2 activator	GC-A act	Rin1 Abl inh	Rin1 Abl conf	GFP quencher
Cc1ccc2[nH]c(=O)c(C3C(C#N)=C(N)Oc4c3ccc3cccnc43)cc2c1 (stereo not drawn)	-3.7	-1.7	8.4	9.8*	2.2	5.9
COc1ccc(C2c3[nH]c4ccccc4c3C[C@H]3C(=O)N(c4ccccc4C(=O)N4CCC(C(=O)O)CC4)C(=O)N23)cc1 (stereo partly drawn)	x	13.5	7.0	2.1	x	x
CCN(CC)CCNc1ncnc2c1sc1nc(N3CCCC3)c3c(c12)CC(C)(C)OC3	-1.7	5.2	22.8	10.2*	12.7*	-1.4
COc1ccc(C(=O)NC(=S)Nc2cccnc2)cc1OC	8.1	2.2	1.0	8.9*	-1.7	-1.4
CCN(CC)CCNc1ncnc2c1sc1nc(N3CCOCC3)c3c(c12)CCCC3	-6.3	28.8	30.1	10.7*	3.4	-0.9
CCCS(=O)(=O)N1CCN(Cc2ccccc2[N+](=O)[O-])CC1	6.2	10.8	2.8	9.5*	-0.1	0.1
